± gives the standard deviation of the averaged measurements.
Legend:
[1] = system: DLD1; experiment: cell viability (CellTiter-Glo) relative to plate median (fraction of plate median); higher = more viable cells; settings: 5 µM; treatment time 24 h; reporter: 7TFP
Outline: (§1)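 Stable lentiviral TCF/Wnt firefly luciferase reporters (7TFP or TCF4/Wnt) were present in the colorectal cancer cell lines used. These cells received library compounds at a final 5 µM for 24 h, and parallel plates were read for firefly luciferase or CellTiterGlo luminescence. Each well was normalised to the plate median, and the value reported is the mean of two independent replicates.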

[2] = system: HCT116; experiment: as above; settings: 5 µM; treatment time 24 h; reporter: TCF4/Wnt
Outline: as §1

[3] = system: SW480; experiment: as above; settings: 5 µM; treatment time 24 h; reporter: 7TFP
Outline: as §1

[4] = system: DLD1; experiment: TCF/Wnt firefly luciferase reporter signal relative to plate median (fraction of plate median); higher = higher Wnt reporter signal; settings: 5 µM; treatment time 24 h; reporter: 7TFP
Outline: as §1

[5] = system: SW480; experiment: as above; settings: 5 µM; treatment time 24 h; reporter: 7TFP
Outline: as §1

SMILES	cell viability [1]	cell viability [2]	cell viability [3]	TCF/Wnt firefly luciferase reporter signal [4]	TCF/Wnt firefly luciferase reporter signal [5]
C=CCCCCCCCCCCCC(O)CC(O)CO (stereo not given)	1.1 ± 0.099	1.05 ± 0.11	1.05 ± 0.05	0.964 ± 0.05	1.03 ± 0.042
O=C(O)CN1C(=O)c2cccc3cccc(c23)C1=O	0.996 ± 0.034	0.967 ± 0.017	1.005 ± 0.0071	0.964 ± 0.12	1.09 ± 0.042
CS(=O)(=O)c1ccc([C@@H](O)[C@@H](CO)NC(=O)C(Cl)Cl)cc1	0.914 ± 0.055	0.958 ± 0.06	0.925 ± 0.014	0.982 ± 0.018	0.814 ± 0.058
CC(C)CCC[C@@H](C)[C@H]1CC[C@H]2[C@@H]3CC=C4CC(=O)CC[C@]4(C)[C@H]3CC[C@]12C	1 ± 0.026	1.015 ± 0.0071	1.03 ± 0.048	0.979 ± 0.13	0.974 ± 0.19
N[C@@H](Cc1c[nH]c2ccccc12)C(=O)O	1.07 ± 0.078	1.07 ± 0.014	1.03 ± 0.014	1.21 ± 0.028	1.1 ± 0.05
COc1ccc2cc1Oc1ccc(cc1)C[C@H]1c3cc(c(OC)cc3CCN1C)Oc1c(OC)c(OC)cc3c1[C@H](C2)N(C)CC3	1.04 ± 0.13	0.897 ± 0.15	1.215 ± 0.0071	0.948 ± 0.025	0.889 ± 0.071
COC(=O)[C@H]1[C@H]2C[C@@H]3c4[nH]c5cc(OC)ccc5c4CCN3C[C@H]2C[C@@H](OC(=O)c2cc(OC)c(OC)c(OC)c2)[C@@H]1OC	0.932 ± 0.065	1.02 ± 0.07	0.972 ± 0.054	0.974 ± 0.093	1.01 ± 0.018
Cc1cc(O)c(C=O)c2c1C(=O)Oc1c(C)c(O)c3c(c1O2)C(O)OC3=O (stereo not given)	0.975 ± 0.092	1.11	0.988 ± 0.017	1.04 ± 0.068	1.02 ± 0.036
O=C1NC(Cc2ccc(O)cc2)C(=O)N2CCCC12 (stereo not given) [Cyclo(tyrosylprolyl)]	0.935 ± 0.0085	0.928 ± 0.023	0.9425 ± 0.0021	0.768 ± 0.15	0.959 ± 0.028
C[C@H](CCC(=O)O)[C@H]1CC[C@H]2[C@@H]3[C@H](O)C[C@@H]4C[C@H](O)CC[C@]4(C)[C@H]3CC[C@]12C	1 ± 0.021	1.01 ± 0.22	1.025 ± 0.0071	0.949 ± 0.038	1.1 ± 0.028
CCOC(=O)CCC(=O)O[C@H]1[C@H](O[C@@H]2[C@@H](C)[C@H](O[C@H]3C[C@@](C)(OC)[C@@H](O)[C@H](C)O3)[C@@H](C)C(=O)O[C@H](CC)[C@@](C)(O)[C@H](O)[C@@H](C)C(=O)[C@H](C)C[C@@]2(C)O)O[C@H](C)C[C@@H]1N(C)C	1.065 ± 0.0071	1.01 ± 0.096	1.01 ± 0.021	1.005 ± 0.0071	0.94 ± 0.025
CC(=O)OCC(CCn1cnc2cnc(N)nc21)COC(C)=O	0.9935 ± 0.0021	0.97 ± 0.04	0.9805 ± 0.0092	0.984 ± 0.052	1.025 ± 0.0071
CC(=O)Nc1ccc(S(=O)(=O)Nc2ccc([N+](=O)[O-])cc2)cc1	0.868 ± 0.03	0.933 ± 0.12	1.02 ± 0.028	1.1 ± 0.071	1.08 ± 0.042
O=C1C=C(O)C(=O)c2ccccc21	1.025 ± 0.0071	1.06 ± 0.035	1.02 ± 0.047	0.947 ± 0.09	0.985 ± 0.11
CCOc1ccc2ccccc2c1C(=O)N[C@@H]1C(=O)N2[C@@H]1SC(C)(C)[C@@H]2C(=O)O	0.991 ± 0.07	1.035 ± 0.0071	1.06 ± 0.071	1.1 ± 0.26	1.12 ± 0.057
C[C@H]1CC2C3CCC4=CC(=O)C=C[C@]4(C)[C@@]3(F)[C@@H](O)C[C@]2(C)[C@@]1(O)C(=O)COP(=O)(O)O (stereo not given in full)	0.93 ± 0.063	0.942 ± 0.028	0.952 ± 0.029	1.03 ± 0.09	1.06 ± 0.028
Cc1ncc(C[n+]2csc(CCO)c2C)c(N)n1	0.981 ± 0.041	0.978 ± 0.088	1.005 ± 0.0071	0.926 ± 0.011	0.946 ± 0.02
O=C1c2ccccc2C(=O)C1c1ccccc1	1.02	1.02 ± 0.048	1.02	1.12 ± 0.014	1.15 ± 0.071
C/C=C/c1ccc(OC)cc1	1.07 ± 0.021	0.987 ± 0.047	1.03 ± 0.062	0.925 ± 0.12	0.943 ± 0.0014
CC(C)C[C@@H]1NC(=O)[C@H](CCCN)NC(=O)[C@H](C(C)C)NC(=O)[C@H](Cc2ccc(O)cc2)N[C@@H](CCC(=O)O)C(=O)N[C@@H](CC(N)=O)C(=O)[C@@H](Cc2ccccc2)NC(=O)[C@H](Cc2ccccc2)NC(=O)[C@@H]2CCCN2C(=O)[C@@H](Cc2ccccc2)NC1=O	0.894 ± 0.091	0.71 ± 0.072	0.486 ± 0.082	0.685 ± 0.041	0.469 ± 0.1
Cc1nc2ccccc2c(=O)[nH]1 [2-Methyl-3H-quinazoline-4-on]	0.991 ± 0.011	1.06 ± 0.064	0.979 ± 0.044	1.01 ± 0.09	1.1 ± 0.021
C=C1CCC(C2CC(=O)OC2=O)C(=O)CCC2C1CC2(C)C (stereo not given)	1.01 ± 0.049	1.04 ± 0.09	0.958 ± 0.0085	1.01 ± 0.19	0.901 ± 0.018
N[C@@H](Cc1cc(I)c(Oc2cc(I)c(O)c(I)c2)c(I)c1)C(=O)O	1.01 ± 0.037	1.11 ± 0.042	0.978 ± 0.018	1.19 ± 0.057	1.17 ± 0.05
Clc1ccc(CO/N=C(\Cn2ccnc2)c2ccc(Cl)cc2Cl)c(Cl)c1	0.9865 ± 0.0092	1.03 ± 0.035	0.9675 ± 0.0021	0.905 ± 0.056	0.823 ± 0.0092
CCN(CC)CCOC(=O)C(c1ccccc1)c1ccccc1	0.982 ± 0.068	0.972 ± 0.054	0.917 ± 0.036	0.904 ± 0.14	0.929 ± 0.0057
OC(CCN1CCCCC1)(c1ccccc1)c1ccccc1	0.982 ± 0.068	0.916 ± 0.051	1.02 ± 0.014	0.834 ± 0.2	0.878 ± 0.019

SMILES	cell viability [1]	cell viability [2]	cell viability [3]	TCF/Wnt firefly luciferase reporter signal [4]	TCF/Wnt firefly luciferase reporter signal [5]
C=CC1=C(C(=O)O)N2C(=O)[C@@H](NC(=O)/C(=N\O)c3csc(N)n3)[C@H]2SC1	0.911 ± 0.11	1.04 ± 0.1	0.963 ± 0.025	0.941 ± 0.052	0.969 ± 0.072
Clc1cccc(Cl)c1NC1=NCCN1	0.987 ± 0.033	0.925 ± 0.16	0.988 ± 0.013	1.065 ± 0.0071	1.01 ± 0.11
CC(=O)Nc1ccc(S(=O)(=O)c2ccc(NC(C)=O)cc2)cc1	0.966 ± 0.1	0.94 ± 0.012	0.931 ± 0.012	1.09 ± 0.035	1.05 ± 0.042
O=c1oc2c(O)c(O)cc3c(=O)oc4c(O)c(O)cc1c4c23	1.03 ± 0.028	1.125 ± 0.0071	1.11 ± 0.028	0.971 ± 0.055	1.045 ± 0.0071
C[C@H]1C[C@@H]2[C@H]([C@@H](O)C[C@@]3(C)[C@H]2CC[C@]3(O)C(=O)COC(=O)CCC(=O)O)[C@@]2(C)C=CC(=O)C=C12	0.918 ± 0.13	1.01 ± 0.018	0.921 ± 0.012	0.964 ± 0.044	0.997 ± 0.061
C=C1C2CCC3(C)C(c4ccoc4)OC(=O)CC13OC1CC(OC(C)=O)C(C)(C)C(CC(=O)OC)C12C (stereo not drawn) [3beta-ACETOXYDEOXYANGOLENSIC ACID, METHYL ESTER]	0.908 ± 0.14	0.946 ± 0.033	0.995 ± 0.05	0.966 ± 0.13	0.8955 ± 0.0021
COC(=O)[C@]1(C)CCC[C@]2(C)c3ccc(C(C)C)cc3C(=O)CC12 (stereo not given in full)	1.1 ± 0.13	1.03 ± 0.081	1.05 ± 0.028	1.07 ± 0.25	1.07
CC(=O)S[C@@H]1CC2=CC(=O)CC[C@]2(C)[C@H]2CC[C@@]3(C)[C@@H](CC[C@@]34CCC(=O)O4)[C@H]12	1.11 ± 0.014	0.97 ± 0.04	1.06 ± 0.064	0.878 ± 0.15	0.955 ± 0.016
Cn1c(=O)[nH]c(=O)c2[nH]cnc21	0.955 ± 0.026	0.8635 ± 0.0064	0.967 ± 0.032	1.09 ± 0.17	1.16 ± 0.042
C=C[C@]1(C)C=C2C(=O)[C@@]3(O)OC(=O)[C@@]4(CCCC(C)(C)[C@H]34)[C@@]2(O)CC1 [Sphaeropsidin A]	0.898 ± 0.16	0.973 ± 0.067	0.952 ± 0.015	0.938 ± 0.086	1.05 ± 0.19
Clc1ccc(C(Cn2ccnc2)OCc2ccsc2Cl)c(Cl)c1 (stereo not given)	0.966 ± 0.077	0.98 ± 0.085	1.005 ± 0.0071	0.923 ± 0.14	0.894 ± 0.023
CC(C)Cc1ccc(C(C)C(=O)O)cc1 (stereo not given)	0.962 ± 0.082	1.04 ± 0.028	1.04 ± 0.068	1.03 ± 0.021	1.06 ± 0.028
C#C[C@]1(O)CC[C@H]2[C@@H]3CCc4cc(OC)ccc4[C@H]3CC[C@@]21C	0.952 ± 0.011	1.02 ± 0.021	0.986 ± 0.0085	0.981 ± 0.15	0.944 ± 0.059
CN(C)[C@@H]1C(O)=C(C(N)=O)C(=O)[C@@]2(O)C(O)=C3C(=O)c4c(O)ccc(Cl)c4[C@@](C)(O)[C@H]3C[C@@H]12	1.05 ± 0.028	1.1 ± 0.085	1.02 ± 0.014	1.11 ± 0.13	0.99 ± 0.0042
O=c1oc(CO)c(CO)c2cccc(O)c12 [8-hydroxy-3,4-bis-(hydroxymethyl)-isocumarin]	0.91 ± 0.03	0.981 ± 0.098	0.967 ± 0.038	1.09 ± 0.092	1.05 ± 0.057
C[C@]12CCC[C@H](O1)c1c(cc3c(c1O)C(=O)c1c(O)cc(O)cc1C3=O)O2 [Averufin (Isoform A, Compound ID 7507)]	1.01 ± 0.12	1.05 ± 0.14	1.04 ± 0.088	0.896 ± 0.16	0.972 ± 0.083
O=c1c2ccccc2oc2ccccc12	0.986 ± 0.016	0.98 ± 0.043	0.98 ± 0.029	0.985 ± 0.036	0.916 ± 0.03
O=C1CC(c2ccc(O)c(O)c2)Oc2cc(O)cc(O)c21 (stereo not given)	1.04 ± 0.14	1.08 ± 0.057	0.973 ± 0.095	0.912 ± 0.011	0.862 ± 0.0014
CN1CC(=O)N2[C@H](c3ccc4c(c3)OCO4)c3[nH]c4ccccc4c3C[C@@H]2C1=O	0.995 ± 0.079	1.08 ± 0.028	0.995 ± 0.021	0.973 ± 0.081	0.941 ± 0.098
C[C@](N)(Cc1ccc(O)cc1)C(=O)O [alpha-METHYL-L-TYROSINE]	1.08 ± 0.11	1.07 ± 0.078	0.944 ± 0.016	0.896 ± 0.02	0.974 ± 0.11
O[C@H]1[C@H](O)[C@@H](O)[C@H](O)[C@@H](O)[C@H]1O	0.938 ± 0.03	0.922 ± 0.097	0.931 ± 0.0057	1.12 ± 0.042	1.07 ± 0.035
Cc1c(Nc2ncccc2C(=O)O)cccc1C(F)(F)F	0.977 ± 0.016	1.1 ± 0.11	1.04 ± 0.042	1.11 ± 0.057	0.948 ± 0.14
CC[C@]12CCCN3CCc4c(n(c5ccccc45)[C@@](O)(C(=O)OC)C1)[C@@H]32	1.02 ± 0.047	0.953 ± 0.096	1.03 ± 0.014	0.981 ± 0.11	0.971
CC(=O)N1CCCC(N)C1=O (stereo not given) [N-Acetyl-3-amino-2-piperidinon]	0.974 ± 0.079	0.871 ± 0.021	0.946 ± 0.015	0.821 ± 0.13	0.851 ± 0.044
COc1ccc(C2CNC(=O)C2)cc1OC1CCCC1 (stereo not given)	0.992 ± 0.011	0.989 ± 0.059	0.968 ± 0.0099	1.04 ± 0.18	1.06 ± 0.021
